According to ChEMBL document CHEMBL1157539, “Thousands of chemical starting points for antimalarial lead identification” (Nature, 2010):

Test system: HepG2
Experiment: GSK_TCMDC: Percent inhibition of human HepG2 cell line. Test compounds present at 10uM.
Format: functional

Row | SMILES | Inhibition [%]
1 | CN1c2ccccc2Sc2cc(CNCCSCCNCc3ccc4c(c3)Sc3ccccc3N4C)ccc21.Cl | 58
2 | CCNc1cc(C(=O)N[C@@H](Cc2ccccc2)[C@H](O)CNC(C)(C)CCCC(C)C)cc(N2CCCC2=O)c1.O=CO | 0
3 | CCN(CC)CCCC(C)Nc1c2ccccc2nc2c1ccc1ccccc12.Cl (stereo not given) | 18
4 | COc1cccc2c(NN=Cc3cccc(F)c3)ccnc12 | 12
5 | CNc1ccc(CNCc2ccc(-c3ccc(-c4nc5cc(C(F)(F)F)ccc5[nH]4)cc3)cc2)cc1.O=C(O)C(F)(F)F | 53
6 | COc1ccc2c(=O)c(I)c(C)[nH]c2c1 | 27
7 | CN(CCCc1c[nH]c2ccccc12)CC1CCN(C(=O)/C=C/c2ccc(Cl)c(Cl)c2)CC1 | 37
8 | O=C(c1ccc(-c2ccc(-c3nc4cc(F)ccc4[nH]3)cc2)cc1)N1CCCCC1CN1CCC(O)C1 (stereo not given) | 24
9 | CN1CCN(c2nc(NCCc3ccc(O)cc3)nc(NCc3ccccc3-c3ccc(C(F)(F)F)cc3)n2)CC1 | 35
10 | Cc1cccc(CNc2nc(C)cc(NCCC(=O)NCc3cccc(F)c3)n2)c1.O=C(O)C(F)(F)F | 23
11 | O=C(NCCCCN1CCC(c2ccc3c(c2O)CCCC3)CC1)c1ccc(-c2ccc(Cl)cc2)cc1 | 97
12 | CC(CCNc1c2ccccc2nc2ccccc12)N1CCN(C)CC1.Cl (stereo not given) | 25
13 | CC(C)NC(=N)NN=Cc1ccc(Cl)c(Cl)c1 | 0
14 | CCCOc1ccc(CCNCCCCNCCc2ccc(OCCC)c3ccccc23)c2ccccc12.CS(=O)(=O)O | 100
15 | NC(=O)C1CCN(Cc2ccc(-c3ccc(-c4nc5cc(C(F)(F)F)ccc5[nH]4)s3)cc2)CC1.O=C(O)C(F)(F)F | 22
16 | N=C(N)NC(=O)Nc1cc(Cl)c(Cl)c(C(F)(F)F)c1 | 6
17 | COc1ccc2nccc(CCC3(O)CCC(NCc4cc5c(cc4F)SCC(=O)N5)CC3)c2c1 (stereo not given) | 9
18 | O=C(O)C(F)(F)F.c1cc(-c2ccc(CNC3CCOCC3)cc2)cc(-c2nc3ccccc3[nH]2)c1 | 30
19 | Cl.Oc1ccc(Cc2cc(Oc3c(I)cc(CCc4ncc[nH]4)cc3I)ccc2O)cc1 | 10
20 | CC(=O)Nc1cccc(C(=O)Nc2cccc(-c3cccc(-c4nc5cc(F)ccc5[nH]4)c3)c2)c1 | 51

Row | SMILES | Inhibition [%]
21 | CCCCCCN1CCC(CNCc2cccc([N+](=O)[O-])c2)CC1.O=C(O)C(F)(F)F | 16
22 | Cc1ccc(F)c(OC2CCN(c3ccc(C(=O)NC4CC4)cn3)CC2)c1 | 10
23 | CC1Cc2ccccc2N1CC(=O)Nc1cc(C(F)(F)F)ccc1-n1cncn1 (stereo not given) | 17
24 | Nc1nc(O)c2cc(CN(C=O)c3ccc(C(=O)N[C@@H](CCC(=O)O)C(=O)O)cc3)ccc2n1 | 0
25 | O=C(NC1CC1)c1cnc(N2CCC(Oc3ccc(Cl)cc3)CC2)c(Cl)c1 | 12
26 | CCN(CC)CC(O)c1cc(-c2ccc(C)cc2)nc2c(C)cc(C)cc12.Cl (stereo not given) | 3
27 | C[C@@H](CC1CCCCC1)OC(=O)N(C)[C@H]1CCN(C#N)C1 | 4
28 | Cl.N#Cc1ccc2c(c1)CN(CCC1CCC(NC(=O)c3cc4ccccc4cc3N)CC1)CC2 (stereo not given) | 5
29 | COc1ccc(NC(=O)C2CCN(CCCCCNC(=O)/C=C/c3ccc(Cl)c(Cl)c3)CC2)cc1 | 26
30 | Cn1ccnc1CNC(=O)c1ccc(-c2ccc(-c3nc4cc(C(F)(F)F)ccc4[nH]3)s2)cc1 | 40
31 | CC(C)(C)c1ccc(S(=O)(=O)Nc2ccccc2Cn2nc(N3CCNCC3)ccc2=O)cc1.O=C(O)C(F)(F)F | 0
32 | COc1ccc(NC(=O)[C@H](C)Nc2cc(C)nc(NCC3CCCCC3)n2)cc1.O=C(O)C(F)(F)F | 12
33 | COc1cccc(Nc2nccc(NCC(O)c3cccc(C(F)(F)F)c3)n2)c1 (stereo not given) | 6
34 | Cc1ccc(NC(=O)c2ccc3ncccc3c2)cc1OC1CCN(Cc2ccco2)C1.O=C(O)C(F)(F)F (stereo not given) | 9
35 | CC(C)NCc1ccc(-c2cccc(NC(=O)c3ccc(Cl)cc3)c2)cc1.O=C(O)C(F)(F)F | 20
36 | N#Cc1ccc(CNCCCCCCCNCc2ccc(-c3ccccc3)cc2)cc1 | 19
37 | COc1cccc2cc(C(=O)N[C@@H](CC(C)C)C(=O)N[C@H](C=NN3CCOC3=O)Cc3ccccc3)oc12 | 6
38 | Cc1cc2c(cc1C(F)(F)F)N(C(=O)Nc1ccc(C(=O)NC3CCN(Cc4ccccc4)C3)cc1)CC2 (stereo not given) | 19
39 | Cc1noc(C)c1-c1ccc2c(Nc3ccccc3N3CCOCC3)c(C(=O)NCc3ccccc3)cnc2c1.Cl | 23
40 | CN(CCCN(C)c1cc(NC(=O)c2ccc(F)cc2)ccn1)Cc1cccc(F)c1.O=C(O)C(F)(F)F | 0
